PHOSPHO1 inh: PubChem AID 1565. recombinant PHOSPHO1, absorbance phosphatase assay. 290,000 compounds, 1.1% hits. Phosphoethanolamine/phosphocholine phosphatase (Homo sapiens), Q8TCT1. inhibition, % at 13.3 µM; in the data active = inhibition above about 60%
Target sequence (Q8TCT1 whole entry, looked up): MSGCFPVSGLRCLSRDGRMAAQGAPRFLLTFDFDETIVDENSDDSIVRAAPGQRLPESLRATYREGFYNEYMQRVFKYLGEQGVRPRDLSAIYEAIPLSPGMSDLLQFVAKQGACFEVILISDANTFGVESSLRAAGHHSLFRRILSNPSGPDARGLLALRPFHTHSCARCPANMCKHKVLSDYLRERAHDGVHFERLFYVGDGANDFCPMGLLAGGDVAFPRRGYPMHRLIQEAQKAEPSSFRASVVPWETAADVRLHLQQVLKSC
A3G deaminase: APOBEC3G DNA deaminase inhibitors, primary screen, biochemical, fluorescence, single-stranded DNA substrate, uHTS; DNA dC->dU-editing enzyme APOBEC-3G (Homo sapiens), Q9HC16; recombinant A3G, ssDNA deamination FAM/TAMRA fluorescence; inhibition, % at 20 µM; 330,000 compounds, 0.28% hits;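 active = inhibition of at least 40% at 20 µM, with no more than 30% in the related APOBEC3A deaminase screen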;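 also: plate controls were DMSO wells with A3G for no effect and wells lacking A3G enzyme for full effect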
PABP1 MLLE inh: inhibitors of PABP1 MLLE–PAM2 peptide binding, primary screen, biochemical, fluorescence polarization, FITC-PAM2, GST-MLLE; Polyadenylate-binding protein 1 (Homo sapiens), P11940; inhibition, % at 20 µM; 360,000 compounds, 0.36% hits; in the data active = inhibition above about 35%, passing the limit was not always enough;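 also: plate controls were DMSO wells with GST-MLLE for no effect and wells lacking GST-MLLE protein for full effect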
A3A deaminase: APOBEC3A ssDNA deaminase inhibitors, primary screen, selectivity assay for APOBEC3G inhibitor project, biochemical, FAM/TAMRA oligo cleavage fluorescence; inhibition, % at 20 µM; recombinant A3A, FAM/TAMRA ssDNA deamination fluorescence; 330,000 compounds, 0.41% hits;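 active = at least 40% inhibition at 20 µM here, with at most 30% in a related deaminase screen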;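 also: plate controls were A3A with DMSO for no effect and wells lacking A3A enzyme for full effect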
PABP polyA inh: PABP poly(A) RNA binding inhibitors, primary screen, biochemical, fluorescence polarization, uHTS; 290,000 compounds, 1% hits; AID 2014, 2009; Polyadenylate-binding protein 1 (Homo sapiens), P11940; calls only at 35 µM;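 also: calls also rest on retests at 20 µM and on dose response follow-up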
eIF4H inh: human eIF4H binding inhibitors, primary screen, translation initiation inhibitor project, biochemical, uHTS, fluorescence polarization | 290,000 compounds, 0.94% hits | eIF4H fluorescence polarization binding assay | Eukaryotic translation initiation factor 4H (Homo sapiens), Q15056 | inhibition, % at 35 µM;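 also: calls also rest on retests at 20 µM and on dose response follow-up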
Numbers without * were called inactive. A selection: hits, their analogues and other compounds. The true share with any hit is near 2.6%. Unless noted, no rule for the calls is given here.

For CCCCc1nnc(NC(=O)c2ccccc2OCc2c(C)noc2C)s1 the results were A3G deaminase 7, PABP1 MLLE inh 4 and A3A deaminase 2.
For CCCCOc1ccc(N2C(=O)C(C)CNC2=S)cc1 (stereo unspecified) the results were PABP1 MLLE inh 52*.
Screening COc1ccc(N=C2NC(=O)/C(=C/c3ccco3)S2)cc1 returned PHOSPHO1 inh 9, A3G deaminase -4, PABP1 MLLE inh -22, A3A deaminase -2, PABP polyA inh inactive and eIF4H inh 66*.
For COC/C=C/C1=CC2=CC(=O)C(C)(OC(=O)c3cnc4ccccc4n3)C(=O)C2=CN1C(CO)CO (stereo unspecified) the results were PHOSPHO1 inh 18, A3G deaminase -5, PABP1 MLLE inh 30, A3A deaminase 0, PABP polyA inh inactive and eIF4H inh 39.
Screening C=CCc1c(C)nc(-c2ccccc2)nc1N/N=C/c1ccccc1 returned PHOSPHO1 inh -6, A3G deaminase -1, PABP1 MLLE inh -15, A3A deaminase 1, PABP polyA inh inactive and eIF4H inh -4.
CC(=O)c1sc(NCc2ccc(C)cc2)nc1C was read as PHOSPHO1 inh 28, A3G deaminase -3, PABP1 MLLE inh -1, A3A deaminase 3, PABP polyA inh inactive and eIF4H inh 5.
`Cc1c(C(=O)NCCN2C(=O)S/C(=C\c3cccnc3)C2=O)cccc1[N+](=O)[O-]` gave PHOSPHO1 inh -57, A3G deaminase 3, PABP1 MLLE inh 20, A3A deaminase 1, PABP polyA inh inactive and eIF4H inh -1.
Screening Cc1cccc(C2NC(=O)c3c(sc(C)c3C)N2)c1O (stereo unspecified) returned PHOSPHO1 inh 41, A3G deaminase -7, PABP1 MLLE inh 26, A3A deaminase -5, PABP polyA inh inactive and eIF4H inh -3.
O=C(COC(=O)c1ccccc1NC(=O)c1ccco1)NC1CCS(=O)(=O)C1 (stereo unspecified) was read as PHOSPHO1 inh 37, A3G deaminase -2, PABP1 MLLE inh -3, A3A deaminase 5, PABP polyA inh inactive and eIF4H inh -1.
O=C1CCCC2=C1C(c1ccc(Cl)cc1)n1c(s/c(=C\c3ccc4ccncc4c3)c1=O)=N2 (stereo unspecified) was read as PHOSPHO1 inh 11, A3G deaminase -5, PABP1 MLLE inh -53, A3A deaminase -3, PABP polyA inh active and eIF4H inh 55*.
For O=C(CCNC(=O)N1CC(=O)Nc2ccccc21)NCc1ccc(Cl)cc1 the results were PABP1 MLLE inh 6.
Screening CCn1c(SCC(=O)NC(=O)NCc2ccco2)nc2sc(C)c(C)c2c1=O returned PHOSPHO1 inh 25, A3G deaminase 32, PABP1 MLLE inh -22, A3A deaminase 52, PABP polyA inh active and eIF4H inh 82*.
COc1ccc(S(=O)(=O)N2CCCCC2c2cc(C(=O)N3CCOCC3)no2)cc1 (stereo unspecified) was read as PABP1 MLLE inh 6.
`O=S1(=O)N=C(Nc2nncs2)c2ccccc21` gave PHOSPHO1 inh 97*, A3G deaminase -3, PABP1 MLLE inh 11, A3A deaminase 0, PABP polyA inh inactive and eIF4H inh -7.
Screening COC(=O)c1ccc(CNC(=O)c2c3c(nc4ccccc24)CCN(Cc2ccccc2)C3)cc1 returned PHOSPHO1 inh 12, A3G deaminase 2, PABP1 MLLE inh -20, A3A deaminase 9, PABP polyA inh active and eIF4H inh 87*.
For CCOc1cc(/C=N/NC(=O)COc2ccc(C)cc2)ccc1OC(=O)c1cccs1 the results were PHOSPHO1 inh 60*, A3G deaminase -2, PABP1 MLLE inh -1, A3A deaminase 2, PABP polyA inh inactive and eIF4H inh -2.
Screening COc1cc(C(=O)OCC(=O)NC(=O)NC2CCCCC2)cc(Cl)c1OC returned A3G deaminase 2, PABP1 MLLE inh 10 and A3A deaminase 7.
N#Cc1c(-c2ccco2)ccn(Cc2cccc(F)c2)c1=O was read as PHOSPHO1 inh 16, A3G deaminase -10, PABP1 MLLE inh -2, A3A deaminase -2, PABP polyA inh active and eIF4H inh 70*.
`C[C@H](NC(=O)c1ncn(Cc2ccccc2)c1C(=O)N[C@@H](C)c1ccccc1)c1ccccc1` gave A3G deaminase -8, PABP1 MLLE inh 6 and A3A deaminase 0.
`O=S(=O)(c1ccccc1)c1nc(-c2ccco2)oc1NCc1cccnc1` gave PHOSPHO1 inh 68*, A3G deaminase 0, PABP1 MLLE inh 5, A3A deaminase -4, PABP polyA inh inactive and eIF4H inh 0.
`Cc1cc2ccccc2n1CCNC(=O)c1cccs1` gave PHOSPHO1 inh 12, A3G deaminase 10, PABP1 MLLE inh 14, A3A deaminase 6, PABP polyA inh active and eIF4H inh 42*.
Screening COc1ccc(N2CC(C(=O)N/N=C/c3cc([N+](=O)[O-])ccc3O)CC2=O)cc1 (stereo unspecified) returned PHOSPHO1 inh -20, A3G deaminase -5, PABP1 MLLE inh -17, A3A deaminase 0, PABP polyA inh inactive and eIF4H inh 8.
COC(=O)c1sc(C(F)(F)F)c(-c2ccccc2)c1S(=O)(=O)N1CCOCC1 was read as PABP1 MLLE inh -2.
For CC(C)(C)NC(=O)NC(=O)CSc1n[nH]c(-c2ccccc2Br)n1 the results were PHOSPHO1 inh 63*, A3G deaminase -3, PABP1 MLLE inh -3, A3A deaminase 2, PABP polyA inh inactive and eIF4H inh -6.
`CCOc1ccc2c(c1)n([O-])c1c([n+]2=O)CCCC1` gave PHOSPHO1 inh 6, PABP1 MLLE inh 43*, PABP polyA inh inactive and eIF4H inh -3.
For CC(C)NC(=O)C(c1ccc(F)cc1)N(C(=O)CCC(=O)Nc1ccccn1)C1CCCC1 (stereo unspecified) the results were PHOSPHO1 inh 30, A3G deaminase 2, PABP1 MLLE inh 8, A3A deaminase 1, PABP polyA inh inactive and eIF4H inh 3.
`Cn1c(=O)oc2cc(S(=O)(=O)NCc3cccnc3)ccc21` gave PHOSPHO1 inh 8, A3G deaminase -3, PABP1 MLLE inh 2, A3A deaminase -2, PABP polyA inh active and eIF4H inh 65.
`CCOc1ccc(NC(=O)CCN2C(=S)NC(C)(C)CC2C)cc1` (stereo unspecified) gave PHOSPHO1 inh -19, A3G deaminase -13, PABP1 MLLE inh -49, A3A deaminase 4, PABP polyA inh active and eIF4H inh 5.7*.
